Experiments:
Assay in all cases: DAPPL (digital affinity profiling via proximity ligation, sequencing); 10 mM Tris-HCl pH 7.5, 50 mM NaCl, 1 mM DTT, 4% glycerol, room temperature, 30 min; GST-TFs on glutathione beads, 16-mer random dsDNA library, 0.1% formaldehyde crosslink after washing; high values mean tight binding
Details in all cases: protein: recombinant; tags: N-terminal GST; dsDNA, one strand shown
ELK1 = target: T1, ELK1 (Homo sapiens, UniProt P19419 1-428)
T1 sequence: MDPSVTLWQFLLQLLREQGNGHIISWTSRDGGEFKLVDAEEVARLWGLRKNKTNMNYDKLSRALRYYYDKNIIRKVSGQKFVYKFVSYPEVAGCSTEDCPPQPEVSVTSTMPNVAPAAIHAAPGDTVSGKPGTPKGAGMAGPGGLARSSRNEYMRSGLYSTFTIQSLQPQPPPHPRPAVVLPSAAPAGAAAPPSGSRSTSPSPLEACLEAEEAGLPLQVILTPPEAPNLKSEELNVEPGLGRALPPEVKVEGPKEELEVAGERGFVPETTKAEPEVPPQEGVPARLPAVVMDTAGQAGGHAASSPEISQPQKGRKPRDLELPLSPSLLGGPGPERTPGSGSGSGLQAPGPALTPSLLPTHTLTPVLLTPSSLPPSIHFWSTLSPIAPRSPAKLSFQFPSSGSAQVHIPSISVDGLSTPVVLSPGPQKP
How it was run: (§1)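 GST fusions of human transcription factors were expressed in yeast and captured with glutathione beads. Once given DNA barcodes and pooled alongside a tag-only sample, they were incubated for 30 min at room temperature with 200 nmole of a random double-stranded 16-mer DNA library in Tris/NaCl/DTT/glycerol buffer, then washed, crosslinked (0.1% formaldehyde), proximity-ligated, PCR-amplified and sequenced on an Illumina NextSeq500. The binding signal of each hexamer is its read frequency for a factor divided by its frequency for the tag-only sample.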

EHF = target: T2, EHF (Homo sapiens, UniProt Q9NZC4 1-300)
T2 sequence: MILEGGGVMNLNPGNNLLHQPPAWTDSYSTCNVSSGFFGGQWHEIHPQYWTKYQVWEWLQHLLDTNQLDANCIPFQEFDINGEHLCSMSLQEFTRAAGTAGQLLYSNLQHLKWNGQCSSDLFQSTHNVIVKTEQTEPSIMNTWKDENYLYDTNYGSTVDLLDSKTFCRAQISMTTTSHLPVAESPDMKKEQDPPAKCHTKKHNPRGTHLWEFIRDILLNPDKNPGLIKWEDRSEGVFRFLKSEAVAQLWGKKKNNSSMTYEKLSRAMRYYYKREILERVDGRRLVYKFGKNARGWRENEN
How it was run: as §1

SPIB = SPIB (Homo sapiens, UniProt Q01892 1-262)
How it was run: as §1

ETV5 = ETV5 (Homo sapiens, UniProt P41161 1-510)
How it was run: as §1

SPIC = target: T3, SPIC (Homo sapiens, UniProt Q8N5J4 1-248)
T3 sequence: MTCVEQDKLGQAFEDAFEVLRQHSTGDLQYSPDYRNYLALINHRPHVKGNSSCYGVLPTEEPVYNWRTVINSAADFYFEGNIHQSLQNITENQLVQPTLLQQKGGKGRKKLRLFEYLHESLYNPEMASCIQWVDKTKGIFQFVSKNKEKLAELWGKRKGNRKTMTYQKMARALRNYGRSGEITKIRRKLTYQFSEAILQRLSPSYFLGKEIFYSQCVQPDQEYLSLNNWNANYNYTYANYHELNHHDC
How it was run: as §1

ELK4 = target: T4, ELK4 (Homo sapiens, UniProt P28324-2 1-405)
T4 sequence: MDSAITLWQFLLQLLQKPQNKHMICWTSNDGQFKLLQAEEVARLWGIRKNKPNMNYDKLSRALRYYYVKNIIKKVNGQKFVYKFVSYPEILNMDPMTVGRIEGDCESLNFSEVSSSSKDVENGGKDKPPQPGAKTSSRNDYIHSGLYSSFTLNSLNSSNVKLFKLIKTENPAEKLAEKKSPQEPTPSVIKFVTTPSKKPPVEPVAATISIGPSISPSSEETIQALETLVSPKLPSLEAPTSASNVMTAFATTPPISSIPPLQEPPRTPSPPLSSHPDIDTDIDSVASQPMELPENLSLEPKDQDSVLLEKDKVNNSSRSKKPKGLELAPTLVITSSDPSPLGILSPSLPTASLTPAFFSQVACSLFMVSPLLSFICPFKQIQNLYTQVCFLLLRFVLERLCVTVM
How it was run: as §1

ETV3L = target: T5, ETV3L (Homo sapiens, UniProt Q6ZN32 1-361)
T5 sequence: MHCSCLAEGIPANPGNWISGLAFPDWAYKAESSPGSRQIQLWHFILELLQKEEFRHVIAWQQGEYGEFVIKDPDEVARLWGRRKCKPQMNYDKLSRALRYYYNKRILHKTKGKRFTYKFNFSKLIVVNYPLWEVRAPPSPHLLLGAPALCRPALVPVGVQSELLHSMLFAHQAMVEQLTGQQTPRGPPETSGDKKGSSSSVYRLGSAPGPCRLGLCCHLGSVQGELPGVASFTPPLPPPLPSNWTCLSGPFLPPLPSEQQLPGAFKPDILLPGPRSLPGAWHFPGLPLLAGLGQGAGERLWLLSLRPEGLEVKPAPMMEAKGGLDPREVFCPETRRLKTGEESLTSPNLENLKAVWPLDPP
How it was run: as §1

ETV3 = target: T6, ETV3 (Homo sapiens, UniProt P41162-2 1-143)
T6 sequence: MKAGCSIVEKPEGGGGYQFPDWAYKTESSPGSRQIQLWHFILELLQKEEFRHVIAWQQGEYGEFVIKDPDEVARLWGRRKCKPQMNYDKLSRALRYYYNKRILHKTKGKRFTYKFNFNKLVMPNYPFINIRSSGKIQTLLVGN
How it was run: as §1

ELF3 = target: T7, ELF3 (Homo sapiens, UniProt P78545 1-371)
T7 sequence: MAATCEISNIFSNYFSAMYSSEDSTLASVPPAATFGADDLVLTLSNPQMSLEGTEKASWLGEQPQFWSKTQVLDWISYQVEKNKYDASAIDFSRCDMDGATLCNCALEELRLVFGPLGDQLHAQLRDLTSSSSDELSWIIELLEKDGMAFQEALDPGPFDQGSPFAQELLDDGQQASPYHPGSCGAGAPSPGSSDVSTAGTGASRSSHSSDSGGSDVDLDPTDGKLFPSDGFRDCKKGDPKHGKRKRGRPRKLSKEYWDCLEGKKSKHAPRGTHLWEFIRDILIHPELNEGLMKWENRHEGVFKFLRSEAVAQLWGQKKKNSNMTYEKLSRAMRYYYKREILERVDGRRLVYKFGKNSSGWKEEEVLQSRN
How it was run: as §1

ETV7 = target: T8, ETV7 (Homo sapiens, UniProt Q9Y603 1-341)
T8 sequence: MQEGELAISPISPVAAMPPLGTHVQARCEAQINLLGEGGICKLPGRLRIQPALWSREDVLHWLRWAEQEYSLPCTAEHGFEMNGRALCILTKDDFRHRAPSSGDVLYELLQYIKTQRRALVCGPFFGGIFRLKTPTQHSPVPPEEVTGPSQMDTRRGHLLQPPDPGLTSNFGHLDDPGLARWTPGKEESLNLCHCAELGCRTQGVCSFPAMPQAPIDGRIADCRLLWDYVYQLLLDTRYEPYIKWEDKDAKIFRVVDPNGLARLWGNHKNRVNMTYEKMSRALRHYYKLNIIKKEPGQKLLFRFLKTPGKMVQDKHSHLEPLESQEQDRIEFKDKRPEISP
How it was run: as §1

ETV6 = ETV6 (Homo sapiens, UniProt P41212 1-452)
How it was run: as §1

GABPA = target: T9, GABPA (Homo sapiens, UniProt Q06546 1-454)
T9 sequence: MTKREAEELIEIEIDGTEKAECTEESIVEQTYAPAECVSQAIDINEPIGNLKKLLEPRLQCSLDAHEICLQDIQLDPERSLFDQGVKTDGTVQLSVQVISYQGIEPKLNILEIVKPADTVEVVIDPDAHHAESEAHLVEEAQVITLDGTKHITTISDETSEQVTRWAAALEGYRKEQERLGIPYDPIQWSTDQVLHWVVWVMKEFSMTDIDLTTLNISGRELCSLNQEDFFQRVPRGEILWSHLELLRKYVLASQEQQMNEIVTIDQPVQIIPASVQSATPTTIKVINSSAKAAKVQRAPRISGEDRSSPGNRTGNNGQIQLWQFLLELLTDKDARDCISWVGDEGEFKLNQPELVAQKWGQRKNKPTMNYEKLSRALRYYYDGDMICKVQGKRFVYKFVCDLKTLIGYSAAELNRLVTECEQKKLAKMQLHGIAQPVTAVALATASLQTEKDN
How it was run: as §1

ERF = target: T10, ERF (Homo sapiens, UniProt P50548 1-548)
T10 sequence: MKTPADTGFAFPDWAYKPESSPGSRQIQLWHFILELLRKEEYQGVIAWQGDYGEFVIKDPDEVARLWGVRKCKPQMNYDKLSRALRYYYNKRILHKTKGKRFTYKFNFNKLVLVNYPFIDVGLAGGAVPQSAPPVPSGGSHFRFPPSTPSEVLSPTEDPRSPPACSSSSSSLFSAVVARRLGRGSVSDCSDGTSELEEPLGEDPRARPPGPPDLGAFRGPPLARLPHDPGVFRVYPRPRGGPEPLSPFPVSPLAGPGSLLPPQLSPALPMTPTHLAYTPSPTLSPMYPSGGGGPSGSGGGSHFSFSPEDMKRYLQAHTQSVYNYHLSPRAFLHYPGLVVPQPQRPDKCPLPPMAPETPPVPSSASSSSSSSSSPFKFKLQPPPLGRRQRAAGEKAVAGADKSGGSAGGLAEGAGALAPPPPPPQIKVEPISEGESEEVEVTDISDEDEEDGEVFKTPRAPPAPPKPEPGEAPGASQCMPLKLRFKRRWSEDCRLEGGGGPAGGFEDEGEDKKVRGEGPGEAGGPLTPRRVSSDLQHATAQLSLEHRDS
How it was run: as §1

Sequence of ETV5 (P41161 whole entry): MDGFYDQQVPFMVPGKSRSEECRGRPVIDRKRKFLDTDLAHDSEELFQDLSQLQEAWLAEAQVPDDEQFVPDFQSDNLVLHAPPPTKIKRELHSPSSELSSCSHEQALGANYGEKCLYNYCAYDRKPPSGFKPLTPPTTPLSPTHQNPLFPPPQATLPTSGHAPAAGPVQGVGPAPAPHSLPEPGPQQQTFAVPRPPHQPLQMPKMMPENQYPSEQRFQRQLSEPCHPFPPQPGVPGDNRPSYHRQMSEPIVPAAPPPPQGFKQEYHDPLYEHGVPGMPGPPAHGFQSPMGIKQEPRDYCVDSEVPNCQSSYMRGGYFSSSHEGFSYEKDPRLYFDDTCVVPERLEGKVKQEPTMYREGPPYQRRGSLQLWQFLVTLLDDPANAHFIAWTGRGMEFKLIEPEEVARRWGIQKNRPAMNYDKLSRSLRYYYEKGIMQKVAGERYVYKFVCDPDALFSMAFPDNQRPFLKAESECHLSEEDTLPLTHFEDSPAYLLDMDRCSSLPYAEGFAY
Sequence of ETV6 (P41212 whole entry): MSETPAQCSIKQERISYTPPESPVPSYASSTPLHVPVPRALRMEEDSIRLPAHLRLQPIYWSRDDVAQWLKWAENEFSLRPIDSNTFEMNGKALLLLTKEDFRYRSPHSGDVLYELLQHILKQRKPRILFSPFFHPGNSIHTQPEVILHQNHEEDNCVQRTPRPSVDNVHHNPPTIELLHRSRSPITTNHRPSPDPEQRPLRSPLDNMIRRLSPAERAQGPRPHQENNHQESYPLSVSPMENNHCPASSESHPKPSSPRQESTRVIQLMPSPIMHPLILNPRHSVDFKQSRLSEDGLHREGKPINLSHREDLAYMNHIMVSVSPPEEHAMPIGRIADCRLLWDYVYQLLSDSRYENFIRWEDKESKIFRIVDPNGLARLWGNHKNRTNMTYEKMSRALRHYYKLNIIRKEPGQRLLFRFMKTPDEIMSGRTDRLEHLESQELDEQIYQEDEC
Sequence of SPIB (Q01892 whole entry): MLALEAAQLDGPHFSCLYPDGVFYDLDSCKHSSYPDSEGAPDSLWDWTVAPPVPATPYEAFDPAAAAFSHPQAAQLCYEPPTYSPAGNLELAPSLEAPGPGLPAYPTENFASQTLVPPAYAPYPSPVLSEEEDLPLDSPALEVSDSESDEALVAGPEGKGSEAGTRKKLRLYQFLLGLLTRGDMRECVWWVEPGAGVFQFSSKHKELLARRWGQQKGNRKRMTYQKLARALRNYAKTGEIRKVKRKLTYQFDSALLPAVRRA

Sequence | binding signal (ELK1) | binding signal (EHF) | binding signal (SPIB) | binding signal (ETV5) | binding signal (SPIC) | binding signal (ELK4) | binding signal (ETV3L) | binding signal (ETV3) | binding signal (ELF3) | binding signal (ETV7) | binding signal (ETV6) | binding signal (GABPA) | binding signal (ERF)
CAGTTC | 1.05 fold enrichment (6-mer frequency, TF over GST control) | 1.02 fold enrichment (6-mer frequency, TF over GST control) | 1.04 fold enrichment (6-mer frequency, TF over GST control) | 1.04 fold enrichment (6-mer frequency, TF over GST control) | 1.17 fold enrichment (6-mer frequency, TF over GST control) | 1.07 fold enrichment (6-mer frequency, TF over GST control) | 1.05 fold enrichment (6-mer frequency, TF over GST control) | 1.13 fold enrichment (6-mer frequency, TF over GST control) | – | – | – | – | –
AAACAG | – | – | – | 1.07 fold enrichment (6-mer frequency, TF over GST control) | 1.12 fold enrichment (6-mer frequency, TF over GST control) | 1.04 fold enrichment (6-mer frequency, TF over GST control) | – | 1.01 fold enrichment (6-mer frequency, TF over GST control) | 1.01 fold enrichment (6-mer frequency, TF over GST control) | 1.04 fold enrichment (6-mer frequency, TF over GST control) | 1.03 fold enrichment (6-mer frequency, TF over GST control) | – | –
GGCAAT | 1 fold enrichment (6-mer frequency, TF over GST control) | – | – | 1 fold enrichment (6-mer frequency, TF over GST control) | – | – | – | – | 1.01 fold enrichment (6-mer frequency, TF over GST control) | – | – | 1 fold enrichment (6-mer frequency, TF over GST control) | 1.02 fold enrichment (6-mer frequency, TF over GST control)
